Compound activity as filed in PubChem.
PAFAH2 FP inh: inhibitors of human PAFAH2 | Q99487 | recombinant PAFAH2, FP-rhodamine activity probe, fluorescence polarization | inhibition, % at 3.39 µM | 340,000 tested, 0.99% active | AID 492956;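 active = inhibition above the mean over all tested compounds plus 3 SD, cut at about 30% in these data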;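 note: inhibitors block probe labeling of enzyme so polarization drops; 0% = enzyme with DMSO and 100% = wells lacking PAFAH2 protein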
Fh CTSL1 inh: cathepsin L1 inhibition, PFM18AAP counter-screen. recombinant F. hepatica cathepsin L1, Z-Leu-Arg-MCA fluorescence. inhibition, % at 5.96 µM. 300,000 tested, 0.49% active. AID 1906;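 active = inhibition above the mean of all tested compounds plus 3 SD, set per screening campaign, cut at about 17% in these data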;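 note: 0% = plate median of test compound wells and 100% = 1 µM Z-Phe-Ala-diazomethylketone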
PAFAH1B3 inh: inhibitors of human PAFAH1B3; Q15102; recombinant PAFAH1B3, FP-rhodamine probe, fluorescence polarization; inhibition, % at 3.39 µM; 340,000 tested, 0.28% active;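 active = inhibition above the screen-wide average of all tested compounds plus 3 SD, cut at about 25% in these data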;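 note: 0% = enzyme with DMSO only and 100% = wells lacking PAFAH1B3 protein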
PAFAH1B2 FP inh: inhibitors of human PAFAH1B2; inhibition, % at 3.39 µM; recombinant PAFAH1B2, FP-rhodamine activity probe, fluorescence polarization; 340,000 tested, 1.2% active; P68402;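 active = inhibition above the mean of all tested compounds plus 3 SD, cut at about 24% in these data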;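 note: 0% = enzyme with DMSO and 100% = wells lacking PAFAH1B2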
PP5 primary: inhibitors of human protein phosphatase 5 (PP5); inhibition, % at 6.7 µM; P53041; 320,000 tested, 0.18% active; purified PP5c, OMFP substrate fluorescence;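 active = inhibition above the campaign's mean inhibition across all tested compounds plus 3 SD, cut at about 9.5% in these data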;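 note: 0% = DMSO only and 100% = 100 µM cantharidin control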
Target sequence (P53041 whole entry, looked up): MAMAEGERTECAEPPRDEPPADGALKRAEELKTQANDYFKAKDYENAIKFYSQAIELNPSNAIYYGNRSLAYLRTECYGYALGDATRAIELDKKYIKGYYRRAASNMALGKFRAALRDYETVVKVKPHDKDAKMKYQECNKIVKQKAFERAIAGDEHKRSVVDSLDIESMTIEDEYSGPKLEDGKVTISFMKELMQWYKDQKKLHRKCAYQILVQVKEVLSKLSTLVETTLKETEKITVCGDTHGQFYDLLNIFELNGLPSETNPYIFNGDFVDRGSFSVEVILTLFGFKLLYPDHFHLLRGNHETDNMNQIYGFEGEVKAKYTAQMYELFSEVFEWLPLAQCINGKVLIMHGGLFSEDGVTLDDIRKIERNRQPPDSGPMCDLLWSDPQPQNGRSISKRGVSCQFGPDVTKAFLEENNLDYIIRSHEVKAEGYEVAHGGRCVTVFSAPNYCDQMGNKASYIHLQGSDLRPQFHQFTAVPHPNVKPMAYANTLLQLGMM
pPAFAH inh: inhibitors of human plasma PAF acetylhydrolase (pPAFAH); 330,000 tested, 1.5% active; AID 463082; Q13093; inhibition, % at 3.39 µM; recombinant pPAFAH, FP-rhodamine probe fluorescence polarization;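 active = inhibition above the mean inhibition across the screen plus 3 SD, cut at about 25% in these data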;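 note: inhibitors block binding of the rhodamine activity-based probe so polarization drops; 0% = enzyme with DMSO and 100% = wells lacking pPAFAH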
Numbers without * were called inactive; x = no result shown. In the library only some 3% were active in any assay of this set; here they are far more common.

SMILES | PAFAH2 FP inh | Fh CTSL1 inh | PAFAH1B3 inh | PAFAH1B2 FP inh | PP5 primary | pPAFAH inh
CC(NC(=O)c1ccccc1F)C12CC3CC(CC(C3)C1)C2 (configuration not stated) | 8.4 | -2.1 | 10.5 | 26.7* | 3.2 | 6.2
N#C/C(=C\c1ccc(O)c(Br)c1)C(=O)NCc1ccccc1 | 8.5 | 22.5* | -3.9 | 9.5 | 3.3 | 2.8
COc1cccc(OC)c1OCCCN1CCC(Cc2ccccc2)CC1 | -4.7 | -3.4 | 8.6 | 2.3 | 1.4 | 4.9
O=S(=O)(Cc1ccc(Cl)cc1)Oc1ccc(Cl)cc1 | -1.2 | x | 4.8 | 24.8* | x | x
COc1cc(CC(=O)OCC(=O)NC2CC2)cc(OC)c1OC | 8.7 | 46.1* | 12.9 | 10.7 | 2.0 | 4.1
COc1ccc(Nc2nc(N3CCN(S(=O)(=O)N(C)C)CC3)nc3ccccc23)cc1 | -10.3 | 2.4 | 9.3 | 4.6 | 4.6 | 1.9
CCCc1ccc2oc(C(=O)N3CCN(C4CCS(=O)(=O)C4)CC3)c(C)c2c1 (configuration not stated) | 4.5 | 2.8 | 9.4 | 3.8 | -0.9 | 22.4
O=C(Cn1cnc2c(NC(=O)OCc3ccccc3)ncnc21)NCCN1CCOCC1 | 11.9 | x | 9.6 | 5.5 | 0.5 | 11.6
COc1ccc(N(CC(=O)NCCSCc2ccc(C)cc2)S(=O)(=O)c2ccccc2)cc1 | -1.8 | 5.7 | 8.9 | 10.0 | 2.6 | 11.1
C=C1CCN([C@@H](CC(C)C)C(=O)Nc2nc3ccc(Cl)cc3s2)S(=O)(=O)c2ccccc21 | -20.2 | -1.8 | -9.3 | -9.3 | 1.2 | -6.1
O=c1cc(-c2ccc(O)cc2)oc2c(C3O[C@H](CO)[C@@H](O)[C@H](O)[C@H]3O)c(O)cc(O)c12 (some centres not stated) | 0.8 | 8.3 | 8.1 | 4.6 | -0.9 | 6.4
O=C(O)c1ccccc1NC(c1ccccc1)c1ccc(Cl)cc1 (configuration not stated) | 2.7 | -2.5 | 12.2 | 41.2* | -0.2 | 15.7
O=C(COC(=O)c1cc[n+]([O-])cc1)Nc1ccc(SC(F)F)cc1 | -5.5 | -10.6 | -10.3 | -2.1 | -0.5 | 10.3
Cc1c(C=C(C#N)c2ccc([N+](=O)[O-])cc2)c(=O)n(-c2ccccc2)n1C | -13.6 | x | 12.0 | 5.5 | x | x
COc1cc2[nH]c3c(Cl)ncnc3c2cc1OC | 5.0 | 0.0 | 5.6 | -1.2 | 2.7 | 1.5
COCCN(C(=O)CCc1ccccc1OC)c1nnc(-c2cccnc2)s1 | 5.9 | 5.9 | 2.2 | 5.5 | 0.4 | 25.5*
Cc1ccc(Nc2nc(-c3c(C)nc4ccccn34)cs2)cc1 | 7.4 | 2.5 | 9.3 | 5.7 | 4.7 | 27.8*
CC(NC(=O)Cn1c(=O)[nH]c2ccsc2c1=O)C12CC3CC(CC(C3)C1)C2 (configuration not stated) | 26.7 | -1.0 | 8.6 | 27.7* | 1.3 | 14.5
Cc1onc(-c2ccccc2)c1-c1nnc(CN2CCN(S(=O)(=O)c3ccccc3)CC2)o1 | -6.4 | x | 13.4 | 3.6 | 0.1 | 0.4
COCCSc1ccccc1C(=O)NCc1cccnc1 | 6.5 | -0.1 | -2.2 | -0.8 | 0.7 | -0.5
O=C1CCN(S(=O)(=O)c2ccc(Cl)cc2)CC1 | 5.5 | 5.7 | 7.3 | 24.8* | -5.7 | -0.5
O=C(COc1ccc([N+](=O)[O-])cc1)NCc1ccncc1 | x | 2.2 | x | x | 1.4 | 2.6
COc1ccc(CCNc2ncnc3c2[nH]c2cc(OC)c(OC)cc23)cc1OC | 11.7 | 3.5 | 15.2 | 12.5 | 0.8 | 27.8*
Cc1ccc(S(=O)(=O)CCC(=O)N(Cc2nnc(-c3ccc(Cl)cc3)o2)C2CC2)cc1 | 0.3 | x | -4.5 | 0.7 | 2.3 | 6.1
CC(=O)Nc1cccc(-c2cc(-c3c(Cl)cccc3Cl)no2)c1 | -1.6 | 2.3 | -2.1 | -0.3 | 2.4 | 28.4*
Cc1cc(C(=O)N/N=C(\CCC(=O)O)c2cccs2)c2ccccc2n1 | 1.0 | -1.0 | 1.7 | 0.4 | -2.3 | 3.8
C=CCOn1c(=O)c(-c2ccc(OC)cc2)[n+]([O-])c2ccccc21 | 11.8 | 4.5 | 7.6 | 4.0 | 2.9 | 32.8*
COc1cccc(NCc2cc(=O)oc3cc(C)c(C(C)C)cc23)c1 | 1.9 | 2.5 | 7.1 | 9.7 | 3.4 | 12.4
O=C(COC(=O)Cc1ccsc1)NNC(=O)c1ccccc1 | -2.7 | x | 3.0 | 3.3 | x | 26.1*
